The record followed here is PubChem BioAssay AID463173 (ICCB-Longwood Screening Facility, Harvard Medical School, 2010).

About 4,300 (8.3%) of roughly 52,000 compounds were called active. This is one part of a sample in which actives are shown more often than they occur. A number with no mark means an inactive call. Rule as the data show it: active = survival mostly below about 52% (no sharp cut-off); inactive = mostly above about 56%.

In the assay the test system is DeltatarO mutant. The assay is described as follows: growth inhibition of S. aureus wild type versus tarO mutant, primary screen, teichoic acid synthesis inhibitors, RN4220, OD600 (AID 463173). The note with it: OD600, 18 h, hits give low values, screened at 18.75 µg/mL (by protocol).
Regarding `Cc1ccc(OCC(=O)Nc2ccc(-c3nc4ccc(C)cc4o3)cc2)cc1`, the survival is 66%.

For the compound `CCOC(=O)c1c(NC(=O)c2cc(=O)c3c(C)cc(C)cc3o2)sc2c1CCC2`, the survival was 61%.

For `CCOC(=O)c1scc(-c2ccc(C)cc2)c1S(=O)(=O)Nc1ccc(OC)c(Cl)c1`, the survival is 77%.

On to `COc1cccc(-c2cn3c(n2)sc2cc(C(=O)NCc4ccccc4F)ccc23)c1`, for which the survival is 60%.

On to `Cc1ccc2oc(=O)n(CCCOc3ccccc3Cl)c2c1`, for which the survival is -4% (active).

`Cc1ccc(Sc2c(C)nn(-c3ccccc3)c2OC(=O)C(C)(C)C)cc1`: the survival was -10% (active).

For the compound `Cc1cccn2c(=O)c(/C=C(\C#N)c3nc4ccccc4n3C)c(Oc3ccc(Br)cc3)nc12`, the survival is 69%.

As to `Cc1ccc(C(=O)c2oc3ccccc3c2NC(=O)COc2ccccc2Cl)cc1`, the survival was 123%.

With `CC1=C(C(=O)OCC2CCCO2)C(c2ccccc2)NC(=O)N1` (stereo not given), the survival was 102%.

In the case of `CCN1C(=O)N(CC)C2NC(=S)NNC21` (stereo not given), the survival was 91%.

With `Cc1ccc(NC(=O)Cn2c(=O)n(CCCCC(=O)NCCc3ccccc3)c(=O)c3ccccc32)c(C)c1`, the survival was 84%.

Take `COc1ccc(C)c2sc(N(Cc3cccnc3)C(=O)COc3ccccc3)nc12`: the survival was 85%.

For the compound `Cc1cc(C)cc(NC(=O)CSc2nc(-c3ccccc3)nn2C(=O)c2ccco2)c1`, the survival was 110%.

For the compound `CN1C(=O)Cc2cc(S(=O)(=O)CCC(=O)N3CCN(c4cccc(Cl)c4)CC3)ccc21`, the survival was 62%.

As to `CC(C)CSc1nnc(-c2ccccc2)c(-c2ccccc2)n1`, the survival is -8% (active).

Take `CCCOc1ccc(Nc2nc(SC)ncc2C(=O)OCC)cc1`: the survival was 65%.

As to `Cc1ccccc1N1CCN(S(=O)(=O)c2nnc(NC(=O)c3ccc(C(C)C)cc3)s2)CC1`, the survival was 38% (active).

For the compound `CCN1C(=O)CC(C(=O)Nc2ccc(OC)cc2)SC1=Nc1ccc(C)c(C)c1` (stereo not given), the survival was 50%.

Consider `Cc1ccc(S(=O)(=O)c2cn(C)c3cc(N4CCCC4)c(F)cc3c2=O)c(C)c1`, for which the survival is 67%.

As for `CCN1c2cc(C)ccc2-n2cccc2C12CCN(C(=O)Nc1cc(OC)c(OC)c(OC)c1)CC2`, the survival was 93%.

With `Cc1ccc(CSc2oc(-c3ccco3)nc2S(=O)(=O)c2ccc(Br)cc2)cc1`, the survival is 56%.

In the case of `CCc1ccc(Cc2cnc(NC(=O)c3ccc4c(c3)CC(c3ccccc3)OC4=O)s2)cc1` (stereo not given), the survival is 51%.

`CCC1CN(C(=O)N2CCC(C(=O)N3CCN(c4ccccc4F)CC3)CC2)c2ccccc2O1` (stereo not given): the survival is 97%.

For the compound `Cc1ccc(-c2onc(C)c2C)cc1S(=O)(=O)Nc1ccc(Cl)cn1`, the survival is 97%.

Turning to `COc1ccc(C(=O)Nc2nnc(S(=O)(=O)N3CCN(c4ccc(F)cc4)CC3)s2)cc1`, the survival is 56%.
